Results on 156 variants are retold here after a collection of fitness landscapes (doi:10.1016/j.celrep.2020.107928).

In all, about 81,000 sequences were measured (“one-hybrid fitness for binding parS DNA”: median about -0.17, highest 2% from about 0.51 on). The sample holds the highest values, similar sequences and a random draw of the others, so the mix is not that of the screen.

The labels stand for the following.
B1: Caulobacter ParB omega fusion; a variant is named by its letters at X, in order, B8GW30 (parent)
chain: MESVVVGEPGMSEGRRGLGRGLSALLGEVDAAPAQAPGEQLGGSREAPIEILQRNPDQPRRTFREEDLEDLSNSIREKGVLQPILVRPSPDTAGEYQIVAGERAWRAAQRAGLKTVPIMVRELDDLAVLEIGIIENVQRADLNVLEEALSYKVLMEKFERTQENIAQTIGKSXSHVANXMRLLXLPDEVQSYLVSGELTAXHARAIAAAADPVALAKQIIEGGLSVRETEALARKAPNLSAGKSKGGRPPRVKDTDTQALESDLSSVLGLDVSIDHRGSTGTLTITYATLEQLDDLCNRLTRGI

Variants of B1 are the subject of this experiment. The experiment in a line: one-hybrid fitness for binding parS DNA (scaled: cognate 1, non-cognate 0); higher = stronger binding. To be noted: with parS DNA site. An outline of the steps: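 Values were rescaled so that cognate is 1 and non-cognate is 0. Each is a fitness, the log change in a variant's read ratio to wild type from Illumina reads of plasmids before and after selection, with three replicate libraries pooled and variants under 10 reads dropped. Selection of the Caulobacter ParB libraries, four specificity codons randomised, used E. coli USO with a HIS3 reporter, site 19 bp from the promoter, on M9-minus-histidine with 0.1 mM IPTG and 5 mM 3-AT for 48 hours at 37°C.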
Consider DNYC, for which the “one-hybrid fitness for binding parS DNA” value is at most 0.2.
To ALFC belongs at most 0.2; to RPWG, at most 0.2; to REWG, at most 0.2.
To RAWM belongs 0.35; to RSWG, 0.93.
On to RCWG, for which the “one-hybrid fitness for binding parS DNA” value is 1.02.
On to RAWK, for which the “one-hybrid fitness for binding parS DNA” value was at most 0.2.
To RSWF belongs at most 0.2; to RAWG, 0.989; to RDWG, at most 0.2.
Under NGLR stands at most 0.2; under NTER, at most 0.2; under REFQ, at most 0.2.
Take WDSN: the “one-hybrid fitness for binding parS DNA” value was at most 0.2.
Under KYTC stands at most 0.2; under TIAK, at most 0.2.
To PMKR belongs at most 0.2.
To RLVK belongs at most 0.2; to RLVG, 0.991.
On to RLKH, for which the “one-hybrid fitness for binding parS DNA” value is 0.247.
To RLVQ belongs at most 0.2; to RLKG, 0.945.
To RLKP belongs at most 0.2.
QRLA: the “one-hybrid fitness for binding parS DNA” value was at most 0.2.
Under IESL stands at most 0.2; under KWDD, at most 0.2.
On to RVNC, for which the “one-hybrid fitness for binding parS DNA” value amounted to 0.947.
For the variant RVDC, the “one-hybrid fitness for binding parS DNA” value stood at 0.846.
Under RVDF stands at most 0.2.
To RVDM belongs 0.258; to RVNR, at most 0.2; to RVNE, at most 0.2.
Under YLAV stands at most 0.2.
CPVL: the “one-hybrid fitness for binding parS DNA” value was at most 0.2.
To ANSF belongs at most 0.2; to GFRL, at most 0.2.
Regarding RRAG, the “one-hybrid fitness for binding parS DNA” value is 0.738.
As for RRAP, the “one-hybrid fitness for binding parS DNA” value is at most 0.2.
Under RRFG stands 0.831; under RRFM, at most 0.2; under RRAR, at most 0.2.
Turning to RRFD, the “one-hybrid fitness for binding parS DNA” value is at most 0.2.
To SKVG belongs at most 0.2; to CPAW, at most 0.2.
Regarding QCMI, the “one-hybrid fitness for binding parS DNA” value is at most 0.2.
Under DCNA stands at most 0.2.
For RHYA, the “one-hybrid fitness for binding parS DNA” value was found to be 0.562.
To DHNA belongs at most 0.2; to RHNA, 0.543.
Under RHPA stands at most 0.2; under RHRA, 0.58.
Under RHDA stands 0.545.
Turning to RHIA, the “one-hybrid fitness for binding parS DNA” value was found to be 0.316.
To WLCT belongs at most 0.2; to EVML, at most 0.2; to IDCL, at most 0.2.
Under LAVM stands at most 0.2; under TSYY, at most 0.2; under APPD, at most 0.2.
With GVQC, the “one-hybrid fitness for binding parS DNA” value was at most 0.2.
To TPMT belongs at most 0.2.
To IMES belongs at most 0.2.
To QKYV belongs at most 0.2.
For the variant NYKT, the “one-hybrid fitness for binding parS DNA” value was at most 0.2.
To QTEY belongs at most 0.2; to RAAS, 1; to RAFN, 0.426.
Regarding RAAH, the “one-hybrid fitness for binding parS DNA” value was at most 0.2.
RAFS: the “one-hybrid fitness for binding parS DNA” value came to 1.02.
To RAAD belongs at most 0.2; to RAFP, at most 0.2; to FSYG, at most 0.2.
To WYKS belongs at most 0.2; to CKSM, at most 0.2; to QYLA, at most 0.2.
To RSHY belongs 0.491.
As to RTRP, the “one-hybrid fitness for binding parS DNA” value is at most 0.2.
Take RCHY: the “one-hybrid fitness for binding parS DNA” value was 0.46.
Under RTLD stands at most 0.2.
Turning to RTIH, the “one-hybrid fitness for binding parS DNA” value was at most 0.2.
To RTHY belongs 0.544.
To RTIS belongs 1.01; to RTLS, 1.01; to RTLN, 0.43.
In the case of RTIP, the “one-hybrid fitness for binding parS DNA” value is at most 0.2.
To RTRH belongs 0.4; to RTRS, 0.83; to APQT, at most 0.2.
Under KERF stands at most 0.2; under LPLK, at most 0.2.
As for GVFL, the “one-hybrid fitness for binding parS DNA” value was at most 0.2.
With VTMY, the “one-hybrid fitness for binding parS DNA” value is at most 0.2.
Consider RDTG, for which the “one-hybrid fitness for binding parS DNA” value was at most 0.2.
To RTWD belongs 0.22; to RTYP, at most 0.2.
To RTPN belongs 0.211; to RTSD, at most 0.2; to RTYS, 1.
Under RTSS stands 0.938.
In the case of RTPH, the “one-hybrid fitness for binding parS DNA” value was at most 0.2.
Under RTSN stands 0.422.
Turning to RTPS, the “one-hybrid fitness for binding parS DNA” value was 0.822.
To RTWS belongs 1.05; to RTYD, at most 0.2; to RTWP, 0.271.
To NVPD belongs at most 0.2; to TDEP, at most 0.2.
Under APNE stands at most 0.2; under FINR, at most 0.2.
PGNR: the “one-hybrid fitness for binding parS DNA” value was at most 0.2.
To YRNV belongs at most 0.2.
To PVLC belongs at most 0.2; to WSCE, at most 0.2.
Under QCQH stands at most 0.2; under RTHD, at most 0.2.
Consider RTHS, for which the “one-hybrid fitness for binding parS DNA” value stood at 0.944.
To RTHH belongs at most 0.2; to RYAC, 0.925; to RYFK, at most 0.2.
Turning to RYFC, the “one-hybrid fitness for binding parS DNA” value was 0.965.
Under RYFQ stands at most 0.2; under RYAK, at most 0.2; under RYAM, 0.267.
Under PLPR stands at most 0.2; under RPYC, at most 0.2; under RDNC, at most 0.2.
Under RSNQ stands at most 0.2.
Take RSYC: the “one-hybrid fitness for binding parS DNA” value worked out at 0.931.
To RDYC belongs at most 0.2.
To RCYC belongs 1.
As to RSNC, the “one-hybrid fitness for binding parS DNA” value is 0.957.
As for RPNC, the “one-hybrid fitness for binding parS DNA” value is at most 0.2.
Under RSYN stands 0.406; under RENC, 0.27.
As for RCNC, the “one-hybrid fitness for binding parS DNA” value is 0.941.
Under RSYD stands at most 0.2; under KDHC, at most 0.2; under ISLY, at most 0.2.
To LALC belongs at most 0.2; to LFYG, at most 0.2; to TPSE, at most 0.2.
Consider GIAA, for which the “one-hybrid fitness for binding parS DNA” value is at most 0.2.
To MCGR belongs at most 0.2; to RSRC, 0.932; to RCDC, 0.877.
Under RERC stands 0.334.
Consider RCRC, for which the “one-hybrid fitness for binding parS DNA” value stood at 0.863.
To RSDN belongs 0.313.
Under RSDC stands 0.773.
Under RSDD stands at most 0.2; under RDRC, at most 0.2; under RPDC, at most 0.2.
As for RPRC, the “one-hybrid fitness for binding parS DNA” value was at most 0.2.
Under REDC stands at most 0.2; under RSRF, 0.281.
